D2 ag-1 = human D2 receptor agonism in beta-arrestin assay | P14416 | DiscoveRx PathHunter D2 beta-arrestin, luminescence, 90 min; 100% = 57 uM dopamine signal | activation, % (concentration not given with the values) | 360,000 tested, 0.084% active | AID 624465; in the data active = activation above about 40%; inconclusive = between about 15% and that limit
Target sequence (P14416 whole entry, looked up): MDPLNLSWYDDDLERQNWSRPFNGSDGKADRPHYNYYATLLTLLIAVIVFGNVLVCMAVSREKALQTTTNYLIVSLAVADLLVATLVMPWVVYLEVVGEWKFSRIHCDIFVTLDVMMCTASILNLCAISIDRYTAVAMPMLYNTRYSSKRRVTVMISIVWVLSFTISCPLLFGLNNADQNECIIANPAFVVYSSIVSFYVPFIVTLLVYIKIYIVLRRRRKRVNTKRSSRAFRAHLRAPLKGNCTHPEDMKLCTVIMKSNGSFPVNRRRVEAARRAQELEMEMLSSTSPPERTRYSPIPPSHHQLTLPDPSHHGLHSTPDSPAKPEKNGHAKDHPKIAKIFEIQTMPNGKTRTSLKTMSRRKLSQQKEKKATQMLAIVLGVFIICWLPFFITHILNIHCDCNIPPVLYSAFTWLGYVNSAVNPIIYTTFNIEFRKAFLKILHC
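Agonist mode: compounds alone added to overnight-plated D2 PathHunter cells for 90 min at 37 C, with 57 uM final dopamine (EC100) defining full response. Beta-arrestin recruitment detected by chemiluminescent reagent, read after 1 h at ambient temperature.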
D2 antag = antagonists of human D2 dopamine receptor. 340,000 tested, 2% active. P14416. HEK293 TREx D2 cells, calcium flux, dopamine EC80. inhibition, % at 10 µM; in the data active = inhibition above about 30%; inactive = below that, where a call was filed; also: 0% is about no effect
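In this primary screen, negative modulation is detected by tracking calcium flux after an EC80 dopamine challenge in inducible HEK293 T-REx D2 cells preexposed to test compound for 180 s.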
D2 PAM-1 = positively modulates the human D2 dopamine receptor allosterically; P14416; AID 485347; HEK293 T-REx D2, calcium flux, EC20 dopamine potentiation; potentiation, % at 10 µM; 340,000 tested, 0.34% active;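 active = potentiation over 3 SD above the plate norm, cut at about 30% in these data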; also: 0% is about no effect
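Tetracycline-induced HEK293 T-REx cells force-coupled to calcium signalling expressed D2; compounds were pin-added after a 10 s baseline, read kinetically 180 s, then an EC20 dopamine challenge followed with a further 180 s calcium read.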
D2 ag-2 = activates the human D2 dopamine receptor | HEK293 T-REx D2 cells, calcium flux agonist mode | activation, % at 2 µM | 340,000 tested, 0.53% active;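 active = activation over 3 SD above normal in the single-dose calcium agonist read, cut at about 30% in these data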; also: 0% is about no effect
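Tetracycline-induced HEK293 T-REx cells with force-coupled D2 receptor, plated overnight at 30 C, loaded with no-wash calcium dye. After a 10 s baseline, compound was pin-added and calcium flux read kinetically for 180 s; calcium rises flagged agonists.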
D2 PAM-2 = positive allosteric modulators of human D2 dopamine receptor. P14416. DiscoveRx D2 beta-arrestin cells, luminescence, 90 min; 100% = 57 uM dopamine signal. AID 624464. potentiation, % (no concentration beside the values). 360,000 tested, 0.23% active; in the data active = potentiation above about 50%; inconclusive = mostly about 30% to 49%
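D2 cells co-treated with compound plus 50 nM dopamine (EC20) for 90 min at 37 deg C to detect potentiation. Beta-arrestin recruitment was read as enzyme-fragment luminescence after 1 h at ambient temperature. Full response was set by 57 uM dopamine.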
D3 ag = D3 receptor agonism confirmed, beta-arrestin readout | shares compounds with D2 ag-2 | DiscoveRx D3 beta-arrestin cells, luminescence, 90 min | Potency, µM (titrated, usually from 76.9 µM), for the others: at the top dose activation, actives largely listed as activators | 2,300 tested, 4% active;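 also: potency is read from the fitted curve at half-maximal effect; 100% = dopamine control response; nearly all actives have a fitted effect of over 70% in size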
D2 ag-3 = counter-screen for D3 agonists: human D2 dopamine receptor agonism | shares compounds with D2 ag-2 | DiscoveRx PathHunter D2 beta-arrestin, luminescence, 90 min; response scale: percent relative to full dopamine signal | Potency, µM (doses to about 76.9 µM), without a hit: top-dose activation, hits mostly activators | 2,300 tested, 5.9% active | AID 720507; also: potency is read from the fitted curve at half-maximal effect; % of control where 0% means no effect; nearly all actives have a fitted effect of over 70% in size
Starred values were filed as active, the others as inactive; ? = inconclusive; nt = no result given; ! = not active in a repeat. Shown are actives, neighbours in structure and some others; about 2.4% of the full set was active somewhere. Unless noted, calls follow the shape of the dose curve; as a rule, active = well fitted activation curve with a large enough effect; inconclusive = small, poorly fitted or top-dose-only effect; inactive = flat fitted curve, though single readings scatter.

SMILES	D2 ag-1	D2 antag	D2 PAM-1	D2 ag-2	D2 PAM-2	D3 ag	D2 ag-3
Cc1ccc2c(c1)N(C(=O)CCC(=O)N1CCN(c3ccccn3)CC1)CC(C)O2 (stereo unspecified)	-4	-12	-18	50*	-3	12%	9%
CCOc1ccc(CC(=N)C2=C(O)CC(C)(C)CC2=O)cc1OCC	-4	-16	3	1	-5	nt	nt
COc1ccc(-c2coc3c(C(=O)NCc4cccs4)cccc23)c(C)c1	-2	nt	nt	nt	-6	nt	nt
Cc1nc(SCc2ccccc2)c([N+](=O)[O-])[nH]1	-5	22	-1	0	-10	-23%	-7%
COc1cccc2c1cc1c(=O)n(CC(=O)N3CCCCCC3)nc(C)n12	14	11	-12	43*	8	?	?
COc1ccccc1N1CCN(CC(=O)Nc2nc(C)c(C(=O)N(C)C)s2)CC1	3	12	-6	0	-19	-7%	-5%
CCc1ccc2occ(CC(=O)N(Cc3ccccc3)C3CCS(=O)(=O)C3)c2c1 (stereo unspecified)	nt	nt	10	2	nt	nt	nt
COc1ccc(O)c(-c2nc(N)nc(N)n2)c1	-1	-11	14	0	-5	-4%	-4%
COC(=O)c1ccccc1-c1ccc(/C=N/NC(=O)c2cc3ccccc3o2)o1	-2	-14	-17	0	-28	nt	nt
COc1ccccc1CNCC(=O)Nc1cc(S(=O)(=O)N2CCCCCC2)ccc1Cl	1	85*	-5	0	-21	23%	30%
OC(COc1cccc2ccccc12)CN1CCN(c2ccccc2)CC1 (stereo unspecified)	6	65*	-23	56*	0	?	23%
O=C(Cn1cc2c(n1)CCCC2)NCCCN1CCN(c2ccccc2F)CC1	-1	76*	-30	18	-8	-6%	3%
CC(C)n1ncc2c(C(=O)N3CCN(Cc4ccc(Br)s4)CC3)cc(C3CC3)nc21	?	70*	-23	64*	6	24%	?
CC(=O)NC(=S)Nc1ccc2oc(=O)ccc2c1	0	-17	-1	1	1	nt	nt
COc1ccc(-c2csc(NCc3ccco3)n2)cc1	-6	-10	8	0	-9	nt	nt
Cc1cc(C)cc(NC(=S)N(CCCN2CCN(C)CC2)Cc2cccs2)c1	0	1	nt	1	1	nt	nt
O=C(/C=C/c1ccccc1[N+](=O)[O-])NNC(=O)c1ccncc1	-3	0	1	1	-5	-16%	-11%
Cn1c(CCN2CCN(c3ccccn3)CC2)nc2cc(NS(=O)(=O)c3ccc(Cl)cc3)ccc21	13	74*	-5	0	-22	16%	?
N#CCN=C(c1ccccc1)c1ccccc1	-8	20	-8	0	-8	-10%	-3%
COc1ccc2cc(C(=O)C3CCCN(Cc4cnc(N5CCOCC5)s4)C3)ccc2c1 (stereo unspecified)	0	-4	-14	36*	-5	-9%	0%
Cc1ccc(NC(=O)CCC(=O)c2ccccc2)cc1	0	nt	nt	nt	-7	nt	nt
O=C(O)CCCCCCCCc1cn(CCc2c[nH]c3ccccc23)nn1	-2	-1	-20	93*	-8	3%	-2%
O=C(CN1CCCC1)N1c2ccccc2Sc2ccc(Cl)cc21	4	10	-6	0	-6	nt	nt
CCc1ccccc1NC(=O)c1cc(S(=O)(=O)N2CCCC2)cn1C	nt	nt	8	-1	nt	nt	nt
Cc1ccc(NC(=O)N2CCN(C/C=C/c3ccccc3)CC2)cc1	-2	-9	0	1	-3	nt	nt

Compound activity: PubChem BioAssay, National Center for Advancing Translational Sciences (NCATS)
